Structures are written as SMILES. Compounds without any hit were thinned out: in the full panel of roughly 83,000, 20% have a hit.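 Plates (96-well) were seeded with cells, treated with compound at one concentration, and incubated for 48 hours before percent growth was determined.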 A number with no mark means an inactive call. Activity calls are given as the source filed them. The calls were made as follows: active = growth percent below 10; inactive = the rest.

Some test systems named below: NCI-H23 lung; NCI-H226 lung; NCI-H322M lung; HOP-62 NSCLC; NCI-H460 lung; HOP-92 NSCLC; NCI-H522 lung; A549/ATCC NSCLC; 786-0 renal; COLO 205 colon; DU-145 prostate; K-562 leukemia; MALME-3M melanoma; MDA-MB-231 breast; RXF 393 renal; SF-268 CNS; SF-295 CNS; SF-539 CNS; UACC-257 melanoma; M14 melanoma.
Common to all, as to assay: NCI-60 one-dose screen, 48 h (100 = growth as untreated, 0 = no growth, -100 = all killed)
Holding throughout (settings): 10 µM unless noted

Consider `CN(C)c1cccc2[nH]c(-c3[nH]ncc3Nc3ccnc(N)n3)nc12`, for which the growth in the assay on NCI-H23 lung was -45.1% (active); in the assay on NCI-H226 lung it was -26.6% (active); in the assay with NCI-H322M lung it was -13.6% (active); in the assay on HOP-62 NSCLC, -19.6% (active); in the assay with NCI-H460 lung, -32.7% (active); in the assay with HOP-92 NSCLC, -11.3% (active). For the same compound, the growth was -24.6% (active) in the assay with NCI-H522 lung; -7.09% (active) in the assay on A549/ATCC NSCLC; -58% (active) in the assay on 786-0 renal; -64% (active) with COLO 205 colon; -5.08% (active) in the assay on DU-145 prostate; 3.38% (active) in the assay on K-562 leukemia. The growth in the assay with MALME-3M melanoma is -79% (active); with MDA-MB-231 breast, -18.8% (active); in the assay on RXF 393 renal it was -86.3% (active); in the assay on SF-268 CNS, -25.3% (active); with SF-295 CNS, -41.5% (active); in the assay with SF-539 CNS it was -83.8% (active). Moreover, the results for the growth with UACC-257 melanoma and in the assay on M14 melanoma were -65.8% (active) and -79.9% (active), respectively.

Consider `N=C(N)c1ccc(-c2ccc(-c3cc(F)cc(F)c3)o2)nc1`, for which the growth in the assay with NCI-H23 lung is 87.8%; with NCI-H226 lung it was 86.6%; in the assay on NCI-H322M lung, 96.4%; with HOP-62 NSCLC it was 78.4%; with NCI-H460 lung it was 99.4%; in the assay on HOP-92 NSCLC, 59%. Also, the growth in the assay with NCI-H522 lung was 99.1%; in the assay with A549/ATCC NSCLC it was 94.8%; in the assay with 786-0 renal, 95.6%; in the assay on COLO 205 colon it was 63.4%; with DU-145 prostate it was 104%; in the assay on K-562 leukemia it was 15.9%. Also, the growth in the assay on MALME-3M melanoma is 97.3%; in the assay with MDA-MB-231 breast it was 78.3%; in the assay on RXF 393 renal, 75.2%; in the assay on SF-268 CNS it was 90.8%; in the assay with SF-295 CNS it was 95.9%; in the assay with SF-539 CNS, 88.4%. Also, the growth with UACC-257 melanoma is 115%; in the assay with M14 melanoma it was 94.7%.

With `c1cc(N2CCCC2)c2nc(-c3[nH]ncc3Nc3ncnc4[nH]ccc34)[nH]c2c1`, the growth was -45.3% (active) in the assay with NCI-H23 lung; -40.4% (active) in the assay with NCI-H226 lung; -21.1% (active) in the assay on NCI-H322M lung; -13.6% (active) in the assay with HOP-62 NSCLC; -4.99% (active) in the assay on NCI-H460 lung; -1.33% (active) in the assay on HOP-92 NSCLC. The growth with NCI-H522 lung was -11.3% (active); with A549/ATCC NSCLC, -7.17% (active); in the assay with 786-0 renal, -26.1% (active); with COLO 205 colon it was -65.9% (active); in the assay with DU-145 prostate, -4.71% (active); in the assay on K-562 leukemia it was 6.25% (active). Also, the growth in the assay with MALME-3M melanoma is -41.4% (active); in the assay on MDA-MB-231 breast, -15.2% (active); in the assay on RXF 393 renal, -75.9% (active); in the assay with SF-268 CNS, -25.1% (active); in the assay with SF-295 CNS, -34% (active); in the assay on SF-539 CNS, -54.3% (active). Further, the growth is -12.8% (active) in the assay on UACC-257 melanoma and -77.1% (active) with M14 melanoma.

`COC(=O)[C@]12CC[C@@H](C(C)=O)[C@@H]1[C@H]1CC[C@@H]3[C@@]4(C)C/C(=C/c5cccnc5)C(=O)C(C)(C)[C@@H]4CC[C@@]3(C)[C@]1(C)CC2`: the growth in the assay on NCI-H23 lung was 53.2%; with NCI-H226 lung, 48.1%; in the assay on NCI-H322M lung, 93.9%; in the assay with HOP-62 NSCLC, 103%; in the assay on NCI-H460 lung, 70.9%; in the assay on HOP-92 NSCLC it was 66.7%. The growth in the assay on NCI-H522 lung was 47.5%; in the assay with A549/ATCC NSCLC, 51.4%; in the assay with 786-0 renal, 84.9%; in the assay with COLO 205 colon, 82.5%; in the assay on DU-145 prostate, 68.8%; in the assay with K-562 leukemia it was 18.3%. Also, the growth in the assay on MALME-3M melanoma is 29.9%; in the assay on MDA-MB-231 breast, 76.6%; with RXF 393 renal, 30.9%; in the assay on SF-268 CNS it was 68.6%; with SF-295 CNS it was 75.3%; in the assay with SF-539 CNS, 81%. The growth was 58.1% with UACC-257 melanoma and 56.7% in the assay with M14 melanoma.

For `C/C(Cc1ccc(Cl)cc1)=C(/c1ccc(Cl)cc1)c1ccc(OCCN2CCCC2)cc1`, the growth is 78.7% in the assay on NCI-H23 lung; 96.4% in the assay on NCI-H226 lung; 93.4% with NCI-H322M lung; 91.7% in the assay with HOP-62 NSCLC; 35.9% in the assay on NCI-H460 lung; 60.8% in the assay with HOP-92 NSCLC. The growth in the assay on NCI-H522 lung is 73.7%; in the assay on A549/ATCC NSCLC it was 69.8%; in the assay with 786-0 renal it was 86%; in the assay with COLO 205 colon it was 61.6%; in the assay with DU-145 prostate, 87%; in the assay on K-562 leukemia, 15.2%. Further, the growth in the assay with MALME-3M melanoma was 77.7%; in the assay with MDA-MB-231 breast, 89.2%; with RXF 393 renal, 86.3%; in the assay on SF-268 CNS, 92.4%; in the assay on SF-295 CNS, 92.9%; with SF-539 CNS, 89.7%. In addition, the growth was 79.7% in the assay with UACC-257 melanoma and 78.2% with M14 melanoma.

As for `CC(=O)n1c(/C(C#N)=C/c2ccc(N(C)C)cc2)cc2ccccc21`, the growth in the assay with NCI-H23 lung is 40.5%; with NCI-H226 lung it was 61.1%; in the assay with NCI-H322M lung it was 53.3%; in the assay with HOP-62 NSCLC, 31.3%; in the assay on NCI-H460 lung, 15%; in the assay with HOP-92 NSCLC, 70.9%. For the same compound, the growth in the assay on NCI-H522 lung was 23.1%; in the assay on A549/ATCC NSCLC it was 48.8%; in the assay on 786-0 renal, 41.3%; with COLO 205 colon, 16.5%; in the assay on DU-145 prostate, 35.8%; with K-562 leukemia, 15%. Besides, the growth in the assay on MALME-3M melanoma is 57%; in the assay on MDA-MB-231 breast, 44.7%; with RXF 393 renal, 24.6%; in the assay on SF-268 CNS, 56.9%; in the assay with SF-295 CNS it was 7.39% (active); with SF-539 CNS, 17.1%. Moreover, the growth in the assay on UACC-257 melanoma was 68.6%; in the assay on M14 melanoma, 26.8%.

With `C=C(C)[C@@H]1CC[C@]2(C=O)CC[C@]3(C)[C@H](CC[C@@H]4[C@@]5(C)C/C(=C/c6cccnc6)C(=O)C(C)(C)[C@@H]5CC[C@]43C)[C@@H]12`, the growth in the assay on NCI-H23 lung was 75.6%; with NCI-H226 lung, 91.3%; in the assay with NCI-H322M lung, 100%; in the assay on HOP-62 NSCLC, 119%; with NCI-H460 lung it was 85.7%; in the assay on HOP-92 NSCLC, 83.9%. In addition, the growth in the assay with NCI-H522 lung is 72%; in the assay with A549/ATCC NSCLC, 57.1%; in the assay on 786-0 renal it was 101%; in the assay with COLO 205 colon, 95.5%; in the assay with DU-145 prostate, 92.1%; with K-562 leukemia, 32.3%. For the same compound, the growth with MALME-3M melanoma was 88.1%; in the assay with MDA-MB-231 breast, 93.8%; in the assay on RXF 393 renal it was 83.2%; with SF-268 CNS, 85.8%; in the assay on SF-295 CNS, 86.9%; in the assay with SF-539 CNS, 96.5%. In addition, the growth was 84.5% in the assay with UACC-257 melanoma and 78.5% with M14 melanoma.

Regarding `N#CC1=C(N)Oc2c(sc3c(F)cccc23)C1c1ccc(Cl)cc1` (stereo not given), the growth with NCI-H23 lung was 43.7%; in the assay with NCI-H226 lung it was 74.9%; with NCI-H322M lung, 55.1%; with HOP-62 NSCLC, 28.8%; in the assay on NCI-H460 lung it was 13.1%; with HOP-92 NSCLC, 36.9%. The growth in the assay with NCI-H522 lung was 6.14% (active); in the assay with A549/ATCC NSCLC it was 38%; with 786-0 renal it was 21.1%; in the assay on COLO 205 colon, 38.4%; with DU-145 prostate, 41%; in the assay on K-562 leukemia, 14.2%. In addition, the growth is 57.9% with MALME-3M melanoma; 43.5% in the assay on MDA-MB-231 breast; 9.87% (active) in the assay on RXF 393 renal; 45.3% with SF-268 CNS; 20.2% in the assay with SF-295 CNS; -0.306% (active) in the assay with SF-539 CNS. Further, the growth with UACC-257 melanoma was 66.4%; in the assay with M14 melanoma, -26.1% (active).

The record behind these values is PubChem BioAssay (NCI).
